# According to PubChem BioAssay (EPA / NIEHS):
# Results filed as inconclusive are left out. The source holds several records for some structures; these can differ, active in one and inactive in another. Active and inactive are the calls of the source. Rule for the calls, unless noted: active = hit-call score of the fitted dose curve at least 0.9, where 1 is the maximum; inconclusive = response in the unintended direction; inactive = score below 0.9.
# Columns and labels:
# [1] = UKN4_HCS_LUHMES_cell_viability: Viability Assessment in the University of Konstanz (UKN) Leist Lab Neurite Outgrowth Assay in human LUHMES cells (UKN4) (AID 2284232; active = hit-call score of the fitted dose curve at least 0.9, where 1 is the maximum; inactive = score below 0.9)
# Experimental: UKN4_HCS_LUHMES is a cell-based, multiplexed-readout assay screening for neurite outgrowth and cell viability that uses LUHMES, a human central nervous system cell line, with measurements taken at […] after chemical dosing in a microplate: 96-well plate. UKN4, also referred to as NeuriTox, is an assay that uses LUHMES neuronal precursors as a model of dopaminergic neuronal differentiation. Following a 2-day differentiation period, cells are exposed to chemicals for 24 hr and neurite area is evaluated as a marker of neurite outgrowth using high-content imaging of cells stained with calcein AM. Cell viability is assessed using stain Hoechst H-33342.UKN4_HCS_LUHMES_cell_viability is an assay component measured from the UKN4_HCS_LHUMES assay. It is designed to make measurements of enzyme activity, a form of viability reporter, as detected with Fluorescence intensity signals by HCS Fluorescent Imaging.The assay endpoint UKN4_HCS_LUHMES_cell_viability was analyzed with bidirectional fitting relative to DMSO as the negative control and baseline of activity. Using a type of viability reporter, gain or loss-of-signal activity can be used to understand viability effects. To generalize the intended target to other relatable targets, this assay endpoint is annotated to the cell cycle intended target family, where the subfamily is viability. […]
# [2] = UKN2_HCS_IMR90_cell_viability: Viability Assessment in the University of Konstanz (UKN) Leist Lab Neural Crest Cell Migration Assay in human induced IMR90 Pluripotent Stem Cells (UKN2) (AID 2284233; active = hit-call score of the fitted dose curve at least 0.9, where 1 is the maximum; inactive = score below 0.9;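 note: viability of neural crest cells differentiated from IMR90 iPSC measured by calcein-AM fluorescence imaging; cells exposed to compound for 24 h after a 24 h migration phase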)
# Summary of the method: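 Human IMR90-derived neural crest cells were allowed to migrate for 24 h into a cell-free zone, then exposed to test chemicals for 24 h. Calcein-AM and Hoechst staining with high-content imaging gave viability, analysed against DMSO baseline.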
# [3] = CCTE_Mundy_HCI_Cortical_NOG_NeuronCount: CCTE's Neurite Outgrowth Assay in rat cortical cells for Neuron Count, Mundy Lab (AID 2284236);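 note: neurons counted by imaging betaIII-tubulin and Hoechst stained cortical cells; cells exposed to compound for about 48 hours before fixation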
# Summary of the method: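 Read-out: neuron number by high-content imaging of betaIII-tubulin (Alexa Fluor-488) and Hoechst-labelled rat primary cortical cells.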
# [4] = CCTE_Mundy_HCI_hNP1_CellTiter: CCTE's Cell Titer-Glo 2 Assay in human neuroprogenitor cells for Viability, Mundy Lab (AID 2284241);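 for AC50: a hit is a drop in ATP luminescence versus DMSO meaning reduced viability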
# Summary of the method: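 Human neural progenitor cells (hNP1, WA09-derived) were plated on poly-L-ornithine/laminin and grown 40 to 44 hours at 37 °C, 5% CO2 before chemical addition. Twenty-four hours later, ATP was measured by CellTiter-Glo luminescence; loss of signal versus DMSO indicates reduced viability.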
# [5] = CCTE_Mundy_HCI_Cortical_Synap_Neur_Matur_NeuronCount: CCTE's Synaptogenesis and Neurite Maturation Assay in rat cortical cells for Neuron Count, Mundy Lab (AID 2284242)
# Experimental: CCTE_Mundy_HCI_Cortical_Synap&Neurite_Matur is a multiplexed, cell-based-readout assay that uses rat primary cortical cells with measurements taken at 288.33 hours after chemical dosing in a microplate: 96-well plate.CCTE_Mundy_HCI_Cortical_Synap_Neur_Matur_NeuronCount is one of eight components of the CCTE_Mundy_HCI_Cortical_Synap&Neurite_Matur assay. It measures cell viability related to number of neurons using High Content Imaging of fluorescently labelled markers.[…] Using a type of morphology reporter, loss -of-signal activity can be used to understand developmental effects.
# Cells are plated onto 96 well plates and allowed 2 hr for attachment to the substrate. At days in vitro (DIV) 5, Cytosine Arabinoside (AraC) is added to arrest glial cell growth. Chemicals are dosed and a media change is performed at DIV 7 of differentiation and is continued through DIV 12 when the experiment is terminated. Cells are fixed with […] and Hoechst Dye. Cells are stained using Millipore Mouse anti-MAP2MAB3418 (1:800) and Millipore Rabbit anti-Synaptophysinsc-1750 (1:250) primary antibodies and Alexa Fluor-488 goat anti-mouse and AlexaFluor-546 goat anti-rabbit secondary antibodies to label neuronal cell nuclei, synapses and neurites. A Cellomics ArrayScan VTi HCS Reader is used for automated image acquisition and analysis of neurite outgrowth.
# [6] = TAMU_HCS_1.5hr_SingleDonor1434_Cytotoxicity: Cytotoxicity Assessment using High-content Screening (HCS) Fluorescent Imaging for the Texas A&M University (TAMU) 1.5-hr Human Induced Pluripotent Stem Cell (iPSC)-derived Cardiotoxicity Assay (AID 2284234)
# Summary of the method: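 Human iPSC-derived cardiomyocytes dosed at 0.2, 1, 10, 100 uM final (0.5% DMSO) for 90 min at 37 C. Hoechst 33342-stained nuclei counted by 10x high-content imaging; POD is EC10, a 10% drop in total cell count versus DMSO.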
# [7] = TAMU_PeakParms_SingleDonor1434_QT: Texas A&M University (TAMU) 1.5-hr Human Induced Pluripotent Stem Cell (iPSC)-derived Cardiomyocytes Calcium (Ca+2) Flux Assay for Cardiotoxicity: QT (decay-rise ratio) (AID 2284235)
# Summary of the method: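 iPSC-derived cardiomyocytes (single donor 1434) dosed at 0.2, 1, 10, 100 uM final in 0.5% DMSO, 90 min at 37C. Ca2+ flux fluorescence decay/rise ratio; EC05 (5% increase versus DMSO) as POD, excluding beat-arrest and severe-notch data.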
smiles,measurement,setting,value
Nc1ncn([C@@H]2O[C@H](CO)[C@@H](O)[C@H]2O)c(=O)n1,AC50,[1],16.5 µM (active)
same,AC50,[2],6.91 µM (active)
same,outcome,[2],inactive
same,outcome,[3],inactive
same,AC50,[4],2.78 µM (active)
same,outcome,[4],inactive
same,outcome,[5],inactive
c1ccc2c(c1)ccc1cc3c(ccc4ccccc43)cc12,outcome,[6],inactive
O=C(O)CCCC[C@@H]1SC[C@@H]2NC(=O)N[C@@H]21,outcome,[7],inactive
CC1(C)S[C@@H]2[C@H](NC(=O)COc3ccccc3)C(=O)N2[C@H]1C(=O)O,outcome,[3],inactive
N[C@H]1C(O)O[C@H](CO)[C@H](O)[C@@H]1O (stereo partly specified),outcome,[4],inactive
